# Compound activity as filed in PubChem.
# PNC assembly inh – inhibitors of perinucleolar compartment assembly; PC3M PTB-GFP, PNC prevalence imaging, 16 h; hits give low values; activity change (PNC), negative = inhibition, % at 10 µM; actives 3.1% (n = 140,000);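 active = readout at or below -70, meaning at least 70% loss of cells showing the perinucleolar compartment, a nuclear body marking cancer cells; inconclusive = readout between -30 and a set limit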;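 note: plate controls were DMSO wells for no effect and camptothecin positive control wells for full effect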
#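 Read-out is percentage of cells bearing a perinucleolar compartment, from automated 20x imaging of fixed, Hoechst-stained PC3M PTB-GFP cells. Cells were seeded 4 h, then exposed 16 h to compound (23 nl of library stock) in duplicate plates.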
# 12-hLO inh – 12-hLO (ALOX12) enzyme inhibition; P18054; Potency, µM (titrated, usually from 57.1 µM), inactives show at the top dose activity change, negative = inhibition, actives largely listed as inhibitors; actives 0.12% (n = 150,000); purified 12-hLO, xylenol orange hydroperoxide absorbance; AID 1452; active = well fitted inhibition curve with a large enough effect; inconclusive = small, poorly fitted or top-dose-only effect; note: potency is the fitted concentration of half-maximal effect; nearly all actives have a fitted effect of over 55% in size
# Target sequence (P18054 whole entry, looked up): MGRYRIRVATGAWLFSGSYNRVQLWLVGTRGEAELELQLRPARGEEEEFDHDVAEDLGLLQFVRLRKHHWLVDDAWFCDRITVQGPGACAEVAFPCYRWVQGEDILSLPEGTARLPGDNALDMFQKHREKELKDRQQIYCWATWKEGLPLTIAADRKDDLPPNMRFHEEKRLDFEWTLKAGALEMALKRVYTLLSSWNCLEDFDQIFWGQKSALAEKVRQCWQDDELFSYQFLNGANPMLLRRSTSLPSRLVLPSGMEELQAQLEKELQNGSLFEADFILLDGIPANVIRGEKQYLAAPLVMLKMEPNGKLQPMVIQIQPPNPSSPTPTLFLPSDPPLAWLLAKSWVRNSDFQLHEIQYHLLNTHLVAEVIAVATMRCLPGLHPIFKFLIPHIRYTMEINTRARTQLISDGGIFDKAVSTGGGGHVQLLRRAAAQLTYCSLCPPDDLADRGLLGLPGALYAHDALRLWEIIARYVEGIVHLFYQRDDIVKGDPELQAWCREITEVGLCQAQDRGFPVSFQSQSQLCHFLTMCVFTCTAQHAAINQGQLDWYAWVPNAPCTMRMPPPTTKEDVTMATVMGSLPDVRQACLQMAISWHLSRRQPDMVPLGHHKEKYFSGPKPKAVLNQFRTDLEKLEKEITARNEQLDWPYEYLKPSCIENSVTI
#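 Hydroperoxide output read as Fe(III)-xylenol orange absorbance, 573-to-405 nm ratio, after 30 min reaction with 40 uM arachidonic acid. Enzyme: 150 nM purified human 12hLO, 15 min compound preincubation; 25 mM Hepes pH 7.0, room temperature.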
# ALDH1A1 block – inhibitors of human aldehyde dehydrogenase 1A1; P00352; Purified ALDH1A1, NADH fluorescence, propionaldehyde substrate; Potency, µM (series often up to 75.3 µM), without a hit: top-dose activity, negative = inhibition, most hits filed as inhibitors; actives 7.3% (n = 220,000); AID 1030;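 note: potency is the fitted concentration of half-maximal effect; plate controls were no enzyme wells and a reference inhibitor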
# LMNA splice mod – LMNA splicing modulation; Potency, µM (titrated, usually from 46.1 µM), without a hit: at the highest dose ratio change, negative = inhibition, actives largely listed as inhibitors; HeLa LMNA splicing GFP/RFP minigene ratio, 48 h; actives 0.01% (n = 200,000); active = well fitted inhibition curve with a large enough effect in the signal ratio, with a control signal flat, not every such curve was filed as active; inconclusive = small, poorly fitted or top-dose-only effect, or effect the other way, or a change in a side signal; the % refers to the signal ratio; note: potency is the fitted concentration of half-maximal effect
#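 Read-out is the ratio of GFP to DsRed2 object intensity, acquired by 488 nm laser-scanning cytometry on HeLa lamin A-EGFP minigene reporter cells. Compound incubation 48 hrs at 37 °C in Opti-MEM with 2% FBS; DMSO 0.5% final.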
# HPGD inh – blocks human HPGD enzyme activity; P15428; actives 4.3% (n = 150,000); Potency, µM, without a hit: top-dose activity change, negative = inhibition, actives largely listed as inhibitors; purified HPGD, NADH fluorescence kinetic, PGE2 substrate; note: potency is the fitted concentration of half-maximal effect
#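 20 nM HPGD preincubated 15 min at room temperature with compound in 50 mM Tris-HCl pH 8, 0.01% Tween 20. Started with 1 mM NAD+ and 30 uM prostaglandin E2; NADH fluorescence (360/450 nm) read 5 times over 30-s intervals, last minus first.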
# * marks the source's active call; other numbers are inactive results; ? = inconclusive; . = not tested or not shown; [ ] = remark or other dose. Shown are actives, neighbours in structure and some others; about 10% of the full set was active somewhere. Unless noted, calls come from the whole dose curve; as a rule, active = well fitted inhibition curve with a large enough effect (not every such curve was filed as active); inconclusive = small, poorly fitted or top-dose-only effect, or another doubt; inactive = no such curve, though single readings can be large or run the other way. Unless noted, % is set by controls: 0 for no effect and ±100 for the full control effect.
SMILES,PNC assembly inh,12-hLO inh,ALDH1A1 block,LMNA splice mod,HPGD inh
Cn1cnc(S(=O)(=O)N2CCCC(C(=O)NCc3ccc(Cl)cc3)C2)c1 (centres undefined),.,.,.,6.0%[46 µM],.
CC1=NCCN1CCNC(=O)Nc1ccc(F)cc1,.,.,19.4%,.,.
Cc1nn(Cc2ccccc2Cl)c2sc(C(=O)OC3CCCC3=O)cc12 (centres undefined),0.3,-16.3%,8.91µM*,?,-25.8%
Cc1cccc(C)c1,.,0.0%,14.7%,.,-2.8%
Cc1cc(C)c(C)c(OCC(=O)NCC2CCCO2)c1 (centres undefined),-90.4*,5.3%,-2.3%,-6.2%,?
COc1ccc(NC(=O)C(c2ccccc2)N2CCN(c3ccccn3)CC2)cc1Cl (centres undefined),.,.,8.91µM*,.,.
CCSc1ccccc1C(=O)NCc1ccco1,?,5.2%,2.4%,4.3%,12.6µM*
COc1ccc(S(=O)(=O)N(Cc2cc3cc(C)ccc3[nH]c2=O)CC2CCCO2)cc1 (centres undefined),39.7,-2.8%,8.91µM*,-1.7%,49.9%
CCN(CC)CCCNC(=O)c1ccc2c(c1)NC(=O)C(CS(=O)(=O)Cc1ccc(F)cc1Cl)N2 (centres undefined),.,.,.,-17.2%[46 µM],.
CCN1CCc2c(sc(NC(=S)NC(=O)c3ccco3)c2C(N)=O)C1,.,.,7.94µM*,.,.
CCOC(=O)N1CCN(c2ccc(O)cc2)CC1,-25.5,-7.4%,-5.2%,12.6µM*,-8.0%
Cc1ccc(S(=O)(=O)CCC(=O)OCc2ccc(Cl)c(Cl)c2)cc1,-112.5*,-8.1%,?,-10.5%,-13.9%
C/C(=N\NC(=S)NCCc1ccccc1)c1cccs1,4.9,3.98µM*,?,?,-25.9%
O=C1c2ccccc2CN1CCSC(=S)N1CCSCC1,.,.,10µM*,.,.
COc1ccc(C(=O)c2ccc(OC)c(N)c2)cc1N,19.9,8.8%,20µM*,?,-31.7%
CCOc1ccc(S(=O)(=O)N/N=C(\C)c2ccc(OC)cc2OC)cc1,.,.,22.4µM*,.,.
COc1ccc(C2CC(=O)N(Cc3cccc(C)c3)c3c2c(C)nn3-c2nc(C)cc(C)n2)c(OC)c1 (centres undefined),.,.,.,17.2%[46 µM],.
COC(=O)c1[nH]c2ccc(F)cc2c1NC(=O)CCN1CC(C)OC(C)C1 (centres undefined),-89.2*,-5.5%,?,?,?
COC1CCCCC1Nc1ccc(C)c(C)c1 (centres undefined),-25.7,-1.9%,10µM*,?,-4.9%
COc1ccc(-c2nc3cnc(N4CCOCC4)nc3n(C3CC3)c2=O)cc1,.,.,?,-3.3%,.
O=S(=O)(c1ccccc1)c1cnc(-c2ccccc2)nc1N1CCCCC1,.,.,12.6µM*,28.3%[46 µM],.
CCN(CC)CCNC(=O)c1c(C)oc2ncn(C)c(=O)c12,.,.,.,12.7%[46 µM],.
O=C(Nc1ccc2oc(=O)ccc2c1)c1ccc(-c2cccc([N+](=O)[O-])c2)o1,.,.,7.94µM*,.,.
CCOC(=O)c1c(C)oc2nc(C)nc(NCc3cccc(OC)c3)c12,.,.,.,-9.5%[46 µM],.
Cc1cccc(C(=O)Nc2ccccc2OCc2cc(=O)n3ccccc3n2)c1,.,.,.,-17.7%[46 µM],.
SMILES,PNC assembly inh,12-hLO inh,ALDH1A1 block,LMNA splice mod,HPGD inh
O=[N+]([O-])c1nn(-c2ccc3c(c2)OCCO3)n(O)c1=NCc1ccc(F)cc1,84.0,-12.7%,-1.4%,-8.7%,20µM*
CC(C)N(Cc1nccn1C)C(=O)CC1C(=O)NCCN1Cc1ccccc1C(F)(F)F (centres undefined),.,.,39.8µM*,3.1%[46 µM],.
CCC(Sc1nc(-c2ccccc2)[nH]c1S(=O)(=O)c1ccc(C)cc1)C(=O)O (centres undefined),.,.,.,0.9%[46 µM],.
COC(=O)C[C@H]1c2ccccc2C2=C(C[C@@H](C)[C@H]3C(=O)NC(=O)[C@@H]23)N1C(=O)OC,.,-3.7%[11.4 µM],-1.6%[13.5 µM],-11.3%[9.22 µM],-12.5%
Cc1c(C)c2c(c(C)c1O)CC[C@@](C)(C(=O)O)O2,.,-5.5%[25.6 µM],14.4%[20.9 µM],-8.9%,-3.4%
COc1ccc(/C=N/NS(=O)(=O)c2ccc(C)cc2)cc1OC(=O)c1ccc(C)cc1,-7.6,-14.8%,?,?,-22.8%
Cc1noc(C)c1S(=O)(=O)N1CCc2nc(COc3ccccc3)c3c(c2C1)CO[C@@H](C)C3,.,2.3%[11.4 µM],-13.1%[13.5 µM],6.1%[9.22 µM],-7.2%
Cc1ccc(-c2nnc3n2N=C(c2ccc(Br)cc2)CS3)cc1,-105.7*,0.8%,10.7%,4.0%,-12.9%
Fc1ccc(OCc2nnc(SCCN3CCOCC3)o2)cc1,225.6,5.7%,-8.5%,-11.2%,22.4µM*
CCOc1ccc(NC(=O)C2CC(=O)N(C)C(=Nc3ccc4c(c3)OCO4)S2)cc1 (centres undefined),?,-3.5%,-0.5%,2.2%,-8.6%
Cc1ccc(CSCC(=O)N2CCOCC2)cc1,-13.4,8.9%,25.1µM*,-0.3%,-13.8%
CCn1c(SCC(=O)Nc2ccc(C(=O)OC)cc2)nc2cccnc21,-23.4,6.8%,1.0%,4.3%,3.55µM*
O=C(NCc1ccccc1Cl)C(=O)NCC(c1ccco1)N1CCOCC1 (centres undefined),.,.,-4.8%,?,.
Cc1ccc(NCc2n[nH]c(=S)n2Cc2ccccc2)cc1Cl,.,.,?,-20.2%[46 µM],.
Cn1cccc1C(=O)N1CCC2(CC1)CN(c1ccncc1)C2,.,-6.1%,1.9%,.,-5.8%
Cc1sc(NC(=O)c2ccc(F)cc2)c(CN2CCCCCC2)c1C,?,-6.8%,10µM*,-8.2%,-25.0%
O=Nc1ccc(NOC(=O)c2ccc(Br)cc2)cc1,52.8,6.3%,6.2%,5.6%,-6.6%
CCOC(=O)c1cnc(SC2CC(=O)N(c3ccccc3)C2=O)nc1N (centres undefined),?,-4.9%,?,?,-0.7%
CCc1c(C)sc(NC(=O)c2ccco2)c1C(=O)N1CCCCC1,7.3,-9.7%,25.1µM*,-8.0%,-4.2%
O=C(CSc1nc2ccc(Cl)cc2[nH]1)N1CCN(C(=O)c2ccco2)CC1,?,-6.5%,22.4µM*,-12.9%,-2.5%
CCNC(=S)Nc1ccc(Cl)cc1,16.6,4.1%,2.5%,-1.8%,0.2%
CN(C)NC(=S)Nc1ccc2nc(-c3ccccn3)c(-c3ccccn3)nc2c1,4.0,-3.1%,?,-9.7%,-12.5%
O=C(Cn1[nH]c(=O)c2ccccc2c1=O)NC1CCCCCC1,-85.7*,-4.3%,-4.9%,11.0%,-2.4%
OCC(O)/C=N/Nc1nc2ccccc2s1 (centres undefined),.,.,3.8%,.,.
